# Many of the other results were omitted from the sample, so the strongest signals are more common in it than they were.
# B1: CFEM-SCL (Saccharomyces cerevisiae), O13547 (protein)
# chain: MRATTLLSSVVSLALLSKEVLATPPACLLACVAQVGKSSSTCDSLNQVTCYCEHENSAVKKCLDSICPNNDADAAYSAFKSSCSEQNASLGD
# Columns and labels:
# Experiment in all cases: glycan array binding signal (z-score within array); higher = stronger binding
# Conditions in all cases: glycan notation: IUPAC condensed, linker removed
# [1] = target: Fuc(a1-2)Gal(b1-3)[Fuc(a1-4)]GlcNAc(b1-3)[Fuc(a1-3)[Gal(b1-4)]GlcNAc(b1-6)]Gal(b1-4)Glc
# Method in brief: (§1)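 Glycan array binding is given as a within-array Z-score, which can be read as non-binding when negative. The arrays, 3228 of them, came from the Consortium for Functional Glycomics database and were retained only where the protein sequence was available. Z-scores were averaged across arrays of the same protein sequence at different concentrations or buffers and across linkers.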
# [2] = target: Fuc(a1-2)Gal(b1-4)GlcNAc(b1-2)[Fuc(a1-2)Gal(b1-4)GlcNAc(b1-4)]Man(a1-3)[Fuc(a1-2)Gal(b1-4)GlcNAc(b1-2)Man(a1-6)]Man(b1-4)GlcNAc(b1-4)GlcNAc
# Method in brief: as §1
# [3] = target: Fuc(a1-2)Gal(b1-4)GlcNAc(b1-3)GalNAc
# Method in brief: as §1
# [4] = target: Fuc(a1-2)Gal(b1-4)[Fuc(a1-3)]GlcNAc(b1-3)GalNAc
# Method in brief: as §1
# [5] = target: Fuc(a1-2)Gal6S(b1-3)GlcNAc
# Method in brief: as §1
# [6] = target: Fuc(a1-2)[Gal(a1-3)]Gal(b1-3)GlcNAc(b1-6)GalNAc
# Method in brief: as §1
# [7] = target: Fuc(a1-2)[Gal(a1-3)]Gal(b1-4)GlcNAc(b1-3)GalNAc
# Method in brief: as §1
# [8] = target: Fuc(a1-2)[GalNAc(a1-3)]Gal(b1-3)GlcNAc(b1-6)GalNAc
# Method in brief: as §1
# [9] = target: Fuc(a1-2)[GalNAc(a1-3)]Gal(b1-4)[Fuc(a1-3)]GlcNAc(b1-3)GalNAc
# Method in brief: as §1
# Fuc(a1-3)GlcNAc = target: Fuc(a1-3)GlcNAc
# Method in brief: as §1
# [10] = target: Fuc(a1-3)[Gal(b1-4)]GlcNAc(b1-3)Gal(b1-4)[Fuc(a1-3)]GlcNAc
# Method in brief: as §1
# [11] = target: Fuc(a1-3)[Gal(b1-4)]GlcNAc(b1-6)GalNAc
# Method in brief: as §1
# [12] = target: Fuc(a1-3)[Gal(b1-4)]GlcNAc6S
# Method in brief: as §1
# [13] = target: Gal(a1-3)Gal(b1-3)GlcNAc(b1-2)Man(a1-3)[Gal(a1-3)Gal(b1-3)GlcNAc(b1-2)Man(a1-6)]Man(b1-4)GlcNAc(b1-4)GlcNAc
# Method in brief: as §1
# [14] = target: Gal(a1-3)Gal(b1-4)GlcNAc(b1-3)GalNAc
# Method in brief: as §1
# [15] = target: Gal(a1-3)[Gal(a1-4)]Gal(b1-4)GlcNAc
# Method in brief: as §1
# Gal(b1-2)Gal = target: Gal(b1-2)Gal
# Method in brief: as §1
# Gal(b1-3)Gal = target: Gal(b1-3)Gal
# Method in brief: as §1
# Gal(b1-3)Gal(b1-4)GlcNAc = target: Gal(b1-3)Gal(b1-4)GlcNAc
# Method in brief: as §1
# Gal(b1-3)GalNAc = target: Gal(b1-3)GalNAc
# Method in brief: as §1
# Gal(b1-3)GalNAc(b1-3)Gal = target: Gal(b1-3)GalNAc(b1-3)Gal
# Method in brief: as §1
# [16] = target: Gal(b1-3)GalNAc(b1-4)Gal(b1-4)Glc
# Method in brief: as §1
# [17] = target: Gal(b1-3)GalNAc(b1-4)[Neu5Ac(a2-3)]Gal(b1-4)Glc
# Method in brief: as §1
# [18] = target: Gal(b1-3)[Neu5Ac(a2-6)]GalNAc
# Method in brief: as §1
# [19] = target: Gal(b1-4)GlcNAc(b1-2)Man(a1-3)[Man(a1-6)]Man(b1-4)GlcNAc(b1-4)GlcNAc
# Method in brief: as §1
# [20] = target: Gal(b1-4)GlcNAc(b1-2)[Gal(b1-4)GlcNAc(b1-6)]Man(a1-6)[GlcNAc(b1-4)][Gal(b1-4)GlcNAc(b1-2)Man(a1-3)]Man(b1-4)GlcNAc(b1-4)GlcNAc
# Method in brief: as §1
# [21] = target: Gal(b1-4)GlcNAc(b1-3)Gal(b1-4)GlcNAc(b1-3)Gal(b1-4)GlcNAc(b1-3)Gal(b1-4)GlcNAc(b1-2)Man(a1-3)[Gal(b1-4)GlcNAc(b1-3)Gal(b1-4)GlcNAc(b1-3)Gal(b1-4)GlcNAc(b1-3)Gal(b1-4)GlcNAc(b1-2)Man(a1-6)]Man(b1-4)GlcNAc(b1-4)GlcNAc
# Method in brief: as §1
# [22] = target: Gal(b1-4)GlcNAc(b1-3)Gal(b1-4)GlcNAc(b1-3)Gal(b1-4)GlcNAc(b1-3)Gal(b1-4)GlcNAc(b1-3)Gal(b1-4)GlcNAc(b1-2)Man(a1-3)[Gal(b1-4)GlcNAc(b1-3)Gal(b1-4)GlcNAc(b1-3)Gal(b1-4)GlcNAc(b1-3)Gal(b1-4)GlcNAc(b1-3)Gal(b1-4)GlcNAc(b1-2)Man(a1-6)]Man(b1-4)GlcNAc(b1-4)[Fuc(a1-6)]GlcNAc
# Method in brief: as §1
# [23] = target: Gal(b1-4)GlcNAc(b1-3)GalNAc
# Method in brief: as §1
# Gal3S(b1-4)GlcNAc = target: Gal3S(b1-4)GlcNAc
# Method in brief: as §1
# Gal6S(b1-4)GlcNAc = target: Gal6S(b1-4)GlcNAc
# Method in brief: as §1
# GalNAc(b1-4)GlcNAc = target: GalNAc(b1-4)GlcNAc
# Method in brief: as §1
# [24] = target: GalNAc(b1-4)GlcNAc(b1-2)Man
# Method in brief: as §1
# [25] = target: Glc(a1-6)Glc(a1-6)Glc(a1-6)Glc
# Method in brief: as §1
# GlcA(b1-3)GlcNAc = target: GlcA(b1-3)GlcNAc
# Method in brief: as §1
# [26] = target: GlcNAc(b1-2)[GlcNAc(b1-4)]Man(a1-3)[GlcNAc(b1-4)][GlcNAc(b1-2)Man(a1-6)]Man(b1-4)GlcNAc(b1-4)GlcNAc
# Method in brief: as §1
# [27] = target: GlcNAc(b1-2)[GlcNAc(b1-4)]Man(a1-3)[GlcNAc(b1-4)][GlcNAc(b1-2)[GlcNAc(b1-6)]Man(a1-6)]Man(b1-4)GlcNAc(b1-4)GlcNAc
# Method in brief: as §1
# [28] = target: Kdn(a2-3)Gal(b1-4)[Fuc(a1-3)]GlcNAc
# Method in brief: as §1
# [29] = target: Man(a1-2)Man(a1-2)Man(a1-3)Man
# Method in brief: as §1
# [30] = target: Neu5Ac(a2-3)Gal(b1-3)[Fuc(a1-4)]GlcNAc(b1-3)Gal(b1-4)[Fuc(a1-3)]GlcNAc
# Method in brief: as §1
# [31] = target: Neu5Ac(a2-3)Gal(b1-4)GlcNAc(b1-3)GalNAc
# Method in brief: as §1
# [32] = target: Neu5Ac(a2-3)Gal(b1-4)[Fuc(a1-3)]GlcNAc(b1-6)[Gal(b1-3)]GalNAc
# Method in brief: as §1
# [33] = target: Neu5Ac(a2-3)Gal6S(b1-4)GlcNAc
# Method in brief: as §1
# [34] = target: Neu5Ac(a2-6)Gal(b1-4)GlcNAc
# Method in brief: as §1
# [35] = target: Neu5Ac(a2-6)Gal(b1-4)GlcNAc(b1-3)Gal(b1-4)GlcNAc(b1-3)Gal(b1-4)GlcNAc(b1-2)Man(a1-3)[Neu5Ac(a2-6)Gal(b1-4)GlcNAc(b1-3)Gal(b1-4)GlcNAc(b1-3)Gal(b1-4)GlcNAc(b1-2)Man(a1-6)]GalNAc
# Method in brief: as §1
# [36] = target: Neu5Ac(a2-6)Gal(b1-4)GlcNAc(b1-3)Gal(b1-4)GlcNAc(b1-3)[Neu5Ac(a2-6)Gal(b1-4)GlcNAc(b1-3)Gal(b1-4)GlcNAc(b1-6)]GalNAc
# Method in brief: as §1
# [37] = target: Neu5Gc(a2-3)Gal(b1-3)GlcNAc
# Method in brief: as §1
binder,measurement,setting,value
B1,glycan array binding signal (z-score),[1],-0.173
same,glycan array binding signal (z-score),[2],-0.213
same,glycan array binding signal (z-score),[3],3.91
same,glycan array binding signal (z-score),[4],3.09
same,glycan array binding signal (z-score),[5],-0.235
same,glycan array binding signal (z-score),[6],-0.325
same,glycan array binding signal (z-score),[7],-0.207
same,glycan array binding signal (z-score),[8],-0.289
same,glycan array binding signal (z-score),[9],2.67
same,glycan array binding signal (z-score),Fuc(a1-3)GlcNAc,-0.151
same,glycan array binding signal (z-score),[10],-0.174
same,glycan array binding signal (z-score),[11],2.59
same,glycan array binding signal (z-score),[12],-0.014
same,glycan array binding signal (z-score),[13],0.636
same,glycan array binding signal (z-score),[14],-0.281
same,glycan array binding signal (z-score),[15],-0.238
same,glycan array binding signal (z-score),Gal(b1-2)Gal,0.077
same,glycan array binding signal (z-score),Gal(b1-3)Gal,4.26
same,glycan array binding signal (z-score),Gal(b1-3)Gal(b1-4)GlcNAc,2.99
same,glycan array binding signal (z-score),Gal(b1-3)GalNAc,3.86
same,glycan array binding signal (z-score),Gal(b1-3)GalNAc(b1-3)Gal,14.5
same,glycan array binding signal (z-score),[16],11.1
same,glycan array binding signal (z-score),[17],2.46
same,glycan array binding signal (z-score),[18],3.63
same,glycan array binding signal (z-score),[19],-0.238
same,glycan array binding signal (z-score),[20],-0.19
same,glycan array binding signal (z-score),[21],-0.022
same,glycan array binding signal (z-score),[22],-0.165
same,glycan array binding signal (z-score),[23],-0.111
same,glycan array binding signal (z-score),Gal3S(b1-4)GlcNAc,-0.261
same,glycan array binding signal (z-score),Gal6S(b1-4)GlcNAc,-0.027
same,glycan array binding signal (z-score),GalNAc(b1-4)GlcNAc,0.047
same,glycan array binding signal (z-score),[24],-0.281
same,glycan array binding signal (z-score),[25],-0.331
same,glycan array binding signal (z-score),GlcA(b1-3)GlcNAc,-0.277
same,glycan array binding signal (z-score),[26],-0.326
same,glycan array binding signal (z-score),[27],-0.303
same,glycan array binding signal (z-score),[28],-0.086
same,glycan array binding signal (z-score),[29],0.113
same,glycan array binding signal (z-score),[30],-0.234
same,glycan array binding signal (z-score),[31],-0.277
same,glycan array binding signal (z-score),[32],0.813
same,glycan array binding signal (z-score),[33],-0.311
same,glycan array binding signal (z-score),[34],-0.282
same,glycan array binding signal (z-score),[35],1.21
same,glycan array binding signal (z-score),[36],-0.146
same,glycan array binding signal (z-score),[37],-0.298

# Reference: the supplement of paper PMC8728848
